Assay in all cases: HT-SELEX; 20 mM HEPES pH 7, 140 mM KCl, 5 mM NaCl, 1 mM K2HPO4, 2 mM MgSO4, 100 uM EGTA, ZnSO4, 0.1% Tween20; room temperature, 1 h; high values mean tight binding
What all share (conditions): protein: ivt; tags: eGFP (N-terminal); dsDNA, one strand shown

Experiment [1] addresses ZNF721 full-length (Homo sapiens, UniProt Q8TF20-2 1-923). An outline of the steps: (§1)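 In HEPES/KCl low-stringency buffer with Tween20, a bead-immobilised tagged transcription factor (full-length or DNA-binding-domain fragment, from HEK293 lysate or cell-free extract) was incubated with a randomized 40-base DNA library for 1 h at room temperature. DNA retained after washing was heat-eluted, amplified by PCR over successive cycles and Illumina-sequenced, giving ~3 million 60 bp reads per sample. The reported binding signal, a relative k-mer count in those selected reads, rises with tighter binding.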

For experiment [2], the target named is ZNF721 DBD1 (Homo sapiens, UniProt Q8TF20-2 29-461). The method, boiled down: as §1
Sequence of ZNF721 DBD1 (Q8TF20 17-449): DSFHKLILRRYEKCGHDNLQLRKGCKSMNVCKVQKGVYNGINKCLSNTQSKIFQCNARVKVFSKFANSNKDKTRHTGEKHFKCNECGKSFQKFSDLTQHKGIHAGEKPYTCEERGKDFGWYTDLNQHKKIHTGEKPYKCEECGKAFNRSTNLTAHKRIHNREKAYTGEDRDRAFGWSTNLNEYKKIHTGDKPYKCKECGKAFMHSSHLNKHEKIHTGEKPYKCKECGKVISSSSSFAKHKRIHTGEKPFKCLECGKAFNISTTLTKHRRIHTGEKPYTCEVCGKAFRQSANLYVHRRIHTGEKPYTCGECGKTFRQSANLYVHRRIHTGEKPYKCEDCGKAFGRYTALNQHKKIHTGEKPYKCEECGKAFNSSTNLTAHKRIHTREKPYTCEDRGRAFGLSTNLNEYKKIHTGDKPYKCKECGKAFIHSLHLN
In experiment [3] the target is ZNF721 DBD2 (Homo sapiens, UniProt Q8TF20-2 395-923). The method, boiled down:
as §1

Sequence of ZNF721 DBD2 (Q8TF20 383-911): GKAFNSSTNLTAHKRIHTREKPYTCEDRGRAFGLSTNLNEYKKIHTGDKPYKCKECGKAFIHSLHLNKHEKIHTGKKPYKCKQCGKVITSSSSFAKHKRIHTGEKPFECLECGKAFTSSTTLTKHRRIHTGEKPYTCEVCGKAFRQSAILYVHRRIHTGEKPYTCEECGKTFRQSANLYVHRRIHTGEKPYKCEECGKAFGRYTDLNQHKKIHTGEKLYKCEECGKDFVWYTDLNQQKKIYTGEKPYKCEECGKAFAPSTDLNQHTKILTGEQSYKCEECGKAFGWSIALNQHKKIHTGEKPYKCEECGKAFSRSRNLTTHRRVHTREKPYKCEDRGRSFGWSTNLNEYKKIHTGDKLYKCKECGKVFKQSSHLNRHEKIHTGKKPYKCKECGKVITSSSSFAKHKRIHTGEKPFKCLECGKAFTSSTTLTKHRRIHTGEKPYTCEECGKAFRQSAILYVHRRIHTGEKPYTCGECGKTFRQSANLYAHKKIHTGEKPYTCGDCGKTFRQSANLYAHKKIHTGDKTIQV
Sequence of ZNF721 full-length (Q8TF20 other isoform, or with tags, fused parts or gaps): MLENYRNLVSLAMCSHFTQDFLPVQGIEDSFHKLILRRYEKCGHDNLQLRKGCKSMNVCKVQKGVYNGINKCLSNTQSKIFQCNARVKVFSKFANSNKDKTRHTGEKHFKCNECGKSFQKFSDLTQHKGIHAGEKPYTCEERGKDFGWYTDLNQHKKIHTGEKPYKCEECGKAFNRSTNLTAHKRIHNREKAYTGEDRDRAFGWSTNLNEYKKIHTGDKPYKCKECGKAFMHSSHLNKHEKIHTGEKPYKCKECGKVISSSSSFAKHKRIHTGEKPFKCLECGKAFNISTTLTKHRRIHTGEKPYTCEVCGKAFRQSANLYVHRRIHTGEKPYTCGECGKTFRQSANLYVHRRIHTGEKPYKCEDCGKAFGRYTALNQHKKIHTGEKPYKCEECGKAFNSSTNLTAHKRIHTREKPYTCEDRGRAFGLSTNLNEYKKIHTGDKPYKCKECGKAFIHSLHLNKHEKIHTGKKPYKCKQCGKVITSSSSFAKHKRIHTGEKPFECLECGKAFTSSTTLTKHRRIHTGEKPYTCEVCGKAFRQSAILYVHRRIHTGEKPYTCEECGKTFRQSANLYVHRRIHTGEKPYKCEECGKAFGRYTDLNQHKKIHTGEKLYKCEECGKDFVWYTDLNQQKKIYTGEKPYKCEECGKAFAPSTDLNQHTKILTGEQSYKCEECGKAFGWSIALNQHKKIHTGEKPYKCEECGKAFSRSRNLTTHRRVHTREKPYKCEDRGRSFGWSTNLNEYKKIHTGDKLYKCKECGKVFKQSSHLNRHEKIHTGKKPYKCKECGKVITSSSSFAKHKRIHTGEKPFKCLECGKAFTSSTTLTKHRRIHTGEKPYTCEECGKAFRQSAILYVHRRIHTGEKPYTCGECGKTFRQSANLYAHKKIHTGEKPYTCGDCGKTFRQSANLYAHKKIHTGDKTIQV

Consider CCACCCCCAC, for which the binding signal worked out at 0.326 relative 10-mer count in experiment [1], 0.0121 relative 10-mer count in experiment [2] and 0.00515 relative 10-mer count in experiment [3].

As for CGGAAAAAAG, the binding signal was 0.109 relative 10-mer count in experiment [1], 0.023 relative 10-mer count in experiment [2] and 0.0288 relative 10-mer count in experiment [3].

For the sequence CAAAAAAAAA, the figures for the binding signal in experiment [1], in experiment [2] and in experiment [3] were 0.226 relative 10-mer count, 0.0215 relative 10-mer count and 0.0886 relative 10-mer count, respectively.

As to CAAAAAAGCA, the results for the binding signal in experiment [1], in experiment [2] and in experiment [3] were 0.259 relative 10-mer count, 0.00725 relative 10-mer count and 0.17 relative 10-mer count, respectively.

For the sequence AAAGAAGCTA, the binding signal stood at 0.132 relative 10-mer count in experiment [1], 0.109 relative 10-mer count in experiment [2] and 0.00132 relative 10-mer count in experiment [3].

For the sequence AAACAAGCAG, the binding signal was 0.212 relative 10-mer count in experiment [1], 0.00908 relative 10-mer count in experiment [2] and 0.149 relative 10-mer count in experiment [3].

Turning to CCCCCGCTCC, the results for the binding signal in experiment [1], in experiment [2] and in experiment [3] were 0.103 relative 10-mer count, 0.0033 relative 10-mer count and 0.00144 relative 10-mer count, respectively.

Turning to CCACCGACCC, the binding signal in experiment [1] amounted to 0.107 relative 10-mer count; in experiment [2] it was 0.00482 relative 10-mer count; in experiment [3], 0.0036 relative 10-mer count.

As to CACCCCCCGC, the binding signal came out at 0.132 relative 10-mer count in experiment [1], 0.00537 relative 10-mer count in experiment [2] and 0.00635 relative 10-mer count in experiment [3].

In the case of CACCCCCCCC, the binding signal in experiment [1] worked out at 0.217 relative 10-mer count; in experiment [2], 0.00789 relative 10-mer count; in experiment [3] it was 0.00384 relative 10-mer count.

As for CTCCCCTCCC, the binding signal came out at 0.135 relative 10-mer count in experiment [1], 0.00693 relative 10-mer count in experiment [2] and 0.00455 relative 10-mer count in experiment [3].

In the case of AGCATGACCA, the binding signal is 0.152 relative 10-mer count in experiment [1], 0.00431 relative 10-mer count in experiment [2] and 0.236 relative 10-mer count in experiment [3].

On to CCTCCCCTCC, for which the binding signal in experiment [1] was found to be 0.155 relative 10-mer count; in experiment [2], 0.00812 relative 10-mer count; in experiment [3], 0.0132 relative 10-mer count.

Regarding AAGCTATCCC, the binding signal in experiment [1] was determined as 0.172 relative 10-mer count; in experiment [2], 0.105 relative 10-mer count; in experiment [3], 0.0012 relative 10-mer count.

Regarding CCTGCCCCCC, the binding signal was 0.103 relative 10-mer count in experiment [1], 0.00454 relative 10-mer count in experiment [2] and 0.00132 relative 10-mer count in experiment [3].

With CCCCCACCCC, the binding signal came to 0.44 relative 10-mer count in experiment [1], 0.0205 relative 10-mer count in experiment [2] and 0.00276 relative 10-mer count in experiment [3].

CGACCCCCCC: the binding signal in experiment [1] stood at 0.113 relative 10-mer count; in experiment [2], 0.00427 relative 10-mer count; in experiment [3], 0.0018 relative 10-mer count.

Consider AAAAAAAGCG, for which the values for the binding signal in experiment [1], in experiment [2] and in experiment [3] were 0.217 relative 10-mer count, 0.0356 relative 10-mer count and 0.0422 relative 10-mer count, respectively.

In the case of CCTACCCACC, the figures for the binding signal in experiment [1], in experiment [2] and in experiment [3] were 0.124 relative 10-mer count, 0.00546 relative 10-mer count and 0.0101 relative 10-mer count, respectively.

On to GACCCACCCC, for which the binding signal in experiment [1] turned out to be 0.124 relative 10-mer count; in experiment [2] it was 0.00427 relative 10-mer count; in experiment [3], 0.0018 relative 10-mer count.

Turning to AGCCCACCCC, the binding signal in experiment [1] was found to be 0.12 relative 10-mer count; in experiment [2], 0.00583 relative 10-mer count; in experiment [3] it was 0.0209 relative 10-mer count.

With CCCCCGCACC, the binding signal amounted to 0.146 relative 10-mer count in experiment [1], 0.00527 relative 10-mer count in experiment [2] and 0.00419 relative 10-mer count in experiment [3].

CAACCCCACC: the figures for the binding signal in experiment [1], in experiment [2] and in experiment [3] were 0.149 relative 10-mer count, 0.00454 relative 10-mer count and 0.00384 relative 10-mer count, respectively.

Regarding AAAGAAGCGT, the binding signal in experiment [1] worked out at 0.12 relative 10-mer count; in experiment [2], 0.0739 relative 10-mer count; in experiment [3], 0.00348 relative 10-mer count.

Take CCCGCCCCCA: the figures for the binding signal in experiment [1], in experiment [2] and in experiment [3] were 0.153 relative 10-mer count, 0.00706 relative 10-mer count and 0.00132 relative 10-mer count, respectively.

With CCCTCCCCCA, the binding signal in experiment [1] was found to be 0.192 relative 10-mer count; in experiment [2] it was 0.00881 relative 10-mer count; in experiment [3] it was 0.00839 relative 10-mer count.

For the sequence AAAAGCATAC, the binding signal worked out at 0.149 relative 10-mer count in experiment [1], 0.0247 relative 10-mer count in experiment [2] and 0.039 relative 10-mer count in experiment [3].

For the sequence ACGAAAAAAG, the binding signal worked out at 0.126 relative 10-mer count in experiment [1], 0.0251 relative 10-mer count in experiment [2] and 0.0417 relative 10-mer count in experiment [3].

As to CCGCCCCCGC, the binding signal came out at 0.127 relative 10-mer count in experiment [1], 0.00491 relative 10-mer count in experiment [2] and 0.0018 relative 10-mer count in experiment [3].

Consider CCCCTCCCCG, for which the binding signal in experiment [1] amounted to 0.128 relative 10-mer count; in experiment [2], 0.00527 relative 10-mer count; in experiment [3] it was 0.00216 relative 10-mer count.

For CCACACACCC, the binding signal in experiment [1] turned out to be 0.105 relative 10-mer count; in experiment [2], 0.00321 relative 10-mer count; in experiment [3], 0.00312 relative 10-mer count.

For GCCCGCCCCC, the binding signal worked out at 0.106 relative 10-mer count in experiment [1], 0.00413 relative 10-mer count in experiment [2] and 0.00132 relative 10-mer count in experiment [3].

Regarding AAAGCATACC, the binding signal was determined as 0.143 relative 10-mer count in experiment [1], 0.0247 relative 10-mer count in experiment [2] and 0.0344 relative 10-mer count in experiment [3].

Regarding CCGACCACCC, the binding signal in experiment [1] amounted to 0.119 relative 10-mer count; in experiment [2] it was 0.00495 relative 10-mer count; in experiment [3], 0.00443 relative 10-mer count.

With CCCCGACCAC, the binding signal came to 0.111 relative 10-mer count in experiment [1], 0.00422 relative 10-mer count in experiment [2] and 0.00395 relative 10-mer count in experiment [3].

As to CCCCATCCCC, the values for the binding signal in experiment [1], in experiment [2] and in experiment [3] were 0.231 relative 10-mer count, 0.0083 relative 10-mer count and 0.0036 relative 10-mer count, respectively.

Turning to CACCTCCCCA, the results for the binding signal in experiment [1], in experiment [2] and in experiment [3] were 0.115 relative 10-mer count, 0.00505 relative 10-mer count and 0.00348 relative 10-mer count, respectively.

On to CCACCACACC, for which the figures for the binding signal in experiment [1], in experiment [2] and in experiment [3] were 0.148 relative 10-mer count, 0.00537 relative 10-mer count and 0.00587 relative 10-mer count, respectively.

In the case of CACTTCATAC, the binding signal in experiment [1] was found to be 0.747 relative 10-mer count; in experiment [2], 1 relative 10-mer count; in experiment [3], 0.00144 relative 10-mer count.

For AAGGCATACC, the binding signal in experiment [1] was 0.13 relative 10-mer count; in experiment [2], 0.00183 relative 10-mer count; in experiment [3], 0.114 relative 10-mer count.

With CCCACCCCGC, the values for the binding signal in experiment [1], in experiment [2] and in experiment [3] were 0.212 relative 10-mer count, 0.0094 relative 10-mer count and 0.00336 relative 10-mer count, respectively.

In the case of CCCCCCTCCA, the binding signal was found to be 0.13 relative 10-mer count in experiment [1], 0.0055 relative 10-mer count in experiment [2] and 0.0024 relative 10-mer count in experiment [3].

Regarding CCCCACCCCA, the binding signal was 0.297 relative 10-mer count in experiment [1], 0.0112 relative 10-mer count in experiment [2] and 0.00288 relative 10-mer count in experiment [3].

Take CACCCCCCCG: the binding signal in experiment [1] was 0.131 relative 10-mer count; in experiment [2], 0.00252 relative 10-mer count; in experiment [3], 0.003 relative 10-mer count.

On to CCCCCCGACC, for which the binding signal in experiment [1] came to 0.147 relative 10-mer count; in experiment [2], 0.00482 relative 10-mer count; in experiment [3] it was 0.00288 relative 10-mer count.

With AGGGGGAGGG, the binding signal is 0.145 relative 10-mer count in experiment [1], 0.00752 relative 10-mer count in experiment [2] and 0.00515 relative 10-mer count in experiment [3].

For the sequence CCTCCCACCC, the binding signal in experiment [1] was found to be 0.255 relative 10-mer count; in experiment [2] it was 0.0139 relative 10-mer count; in experiment [3] it was 0.00599 relative 10-mer count.

With ACCCCTCCAC, the binding signal in experiment [1] turned out to be 0.11 relative 10-mer count; in experiment [2] it was 0.00472 relative 10-mer count; in experiment [3] it was 0.00419 relative 10-mer count.

CCACCTCCCA: the results for the binding signal in experiment [1], in experiment [2] and in experiment [3] were 0.127 relative 10-mer count, 0.0061 relative 10-mer count and 0.00384 relative 10-mer count, respectively.

As to CCTCCACCCC, the binding signal in experiment [1] came out at 0.263 relative 10-mer count; in experiment [2] it was 0.0117 relative 10-mer count; in experiment [3], 0.00455 relative 10-mer count.

For ACCCACCCAC, the binding signal in experiment [1] stood at 0.196 relative 10-mer count; in experiment [2] it was 0.00922 relative 10-mer count; in experiment [3], 0.00887 relative 10-mer count.

Turning to CCTCCCGCCC, the binding signal in experiment [1] stood at 0.161 relative 10-mer count; in experiment [2], 0.00656 relative 10-mer count; in experiment [3], 0.00264 relative 10-mer count.

Take GCCACCACCC: the binding signal in experiment [1] is 0.106 relative 10-mer count; in experiment [2] it was 0.00413 relative 10-mer count; in experiment [3] it was 0.00204 relative 10-mer count.

Regarding CCACGACCCC, the binding signal was 0.118 relative 10-mer count in experiment [1], 0.00344 relative 10-mer count in experiment [2] and 0.003 relative 10-mer count in experiment [3].

CCCCGCCCCA: the results for the binding signal in experiment [1], in experiment [2] and in experiment [3] were 0.196 relative 10-mer count, 0.0067 relative 10-mer count and 0.00228 relative 10-mer count, respectively.

For the sequence AAGAAAAAAG, the binding signal in experiment [1] is 0.166 relative 10-mer count; in experiment [2] it was 0.0407 relative 10-mer count; in experiment [3], 0.0319 relative 10-mer count.

GGGGGGGGGA: the binding signal in experiment [1] amounted to 0.116 relative 10-mer count; in experiment [2], 0.00486 relative 10-mer count; in experiment [3] it was 0.00192 relative 10-mer count.

Regarding ACCCCACCCC, the binding signal came to 0.277 relative 10-mer count in experiment [1], 0.0101 relative 10-mer count in experiment [2] and 0.00324 relative 10-mer count in experiment [3].

As to ACAGCGTACC, the results for the binding signal in experiment [1], in experiment [2] and in experiment [3] were 0.193 relative 10-mer count, 0.00115 relative 10-mer count and 0.259 relative 10-mer count, respectively.

On to GGGGAGGGGA, for which the binding signal in experiment [1] amounted to 0.125 relative 10-mer count; in experiment [2] it was 0.00674 relative 10-mer count; in experiment [3] it was 0.0036 relative 10-mer count.

The record behind these values is paper PMC13541613, “GHT-SELEX demonstrates unexpectedly high intrinsic sequence specificity and complex DNA binding of many human transcription factors”.
